Compound activity deposited in PubChem BioAssay by National Center for Advancing Translational Sciences (NCATS).
Pf Dd2 inh – qHTS Primary assay for Inhibitors of Plasmodium falciparum Dd2 growth in vitro | P. falciparum Dd2 growth, SYBR Green, 72 h | Potency, µM (titrated, usually from 28.9 µM), most hits filed as inhibitors | hit rate 4.3% among 120,000; active = well fitted inhibition curve with a large enough effect; also: nearly all actives have a fitted effect of over 65% in size
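Infected erythrocytes (Dd2, 0.3% parasitemia, 2.5% hematocrit final) are added to compound in RPMI-1640/Albumax II medium, grown 72 h at 37C in low oxygen, then lysed with saponin/Triton-X containing SYBR Green and read by fluorescence.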
Of the large screens only hits and unclear results are named; the others gave an inactive call. This excerpt belongs to a sample that is enriched for hits.

COc1cc(C2c3c(-c4cc(C)ccc4O)n[nH]c3C(=O)N2CCCO)ccc1OCCC(C)C (stereo unspecified)	Pf Dd2 inh 3.2µM
Cn1cnnc1-c1nn(C)c2c1CN(C(=O)c1n[nH]c(=O)c3ccccc13)CC2	none
N[C@H]1[C@H](O)[C@@H](N2CCCCC2)[C@@H]2OC[C@H]1O2	none
CN(C)C(=O)c1ccc(-c2ncc3c(n2)OCCN(Cc2ccccc2)C3=O)cc1	Pf Dd2 inh 2.2µM
O=C(c1ccc(Cl)nc1)N1CCc2nc(-c3ccc(Cl)cc3)nc(-c3ccccc3)c2C1	none
COc1cccc(-c2nc3c(c(SCc4ccccc4Cl)n2)Cc2c(CO)cnc(C)c2O3)c1	none
O=C(NCCc1ccccc1)N1CCC(c2noc(-c3cccnc3)n2)C1 (stereo unspecified)	none
CCN(CC)S(=O)(=O)c1ccc(NC(=O)[C@H](CSCc2ccccc2)N2Cc3ccccc3C2=O)cc1	Pf Dd2 inh 5µM
CCOc1cccc(CN2C[C@@H](CO)[C@H](C3CCN(C(C)=O)CC3)C2)c1	none
CCc1noc(CN2CCOc3c(O)cc(-c4ccccc4C)cc3C2)n1	none
CCCCN1C(=O)c2[nH]nc(-c3ccccc3O)c2C1c1cc(Br)c(O)c(OC)c1 (stereo unspecified)	none
Cc1noc([C@@H](C)NS(=O)(=O)c2ccc(Cl)cc2)c1C(=O)O	none
COc1cc(OC)c(N(C)C(=O)CSc2c3c(nc4ccc(Cl)cc24)CCCC3)cc1Cl	Pf Dd2 inh 11µM
CCOCCN1C(=O)COC[C@@H]1[C@H](O)c1ccc(NC(=O)C2CC2)cc1	none
COc1ccccc1CCC(=O)NC1CCN(c2cc(C(F)(F)F)nc(C)n2)CC1	none
Cc1c(C(=O)Nc2ccc(F)c(Cl)c2)oc2ccc(S(=O)(=O)N(C)C3CCCCC3)cc12	none
CC(C)C[C@@H](NC(=O)[C@@]1(O)C[C@@H](O)[C@H](O)[C@@H](NC(=O)c2ccc(F)c(Cl)c2)C1)C(N)=O	none
Cc1c(-c2ccccc2)c(=O)oc2c(CN3CCOCC3)c(O)ccc12	Pf Dd2 inh 8.91µM
COCC(=O)NC1CCC12CCN(Cc1ccc(F)c(F)c1)CC2 (stereo unspecified)	none
Cc1nn(-c2ccc(C(C)(C)C)cc2)c(C)c1[C@@H]1C=C[C@@H](NC(=O)c2cccs2)C1	none
NC(=O)C1CCN(C(=O)[C@H]2C[C@@H](O)[C@H](O)[C@@H]3N=C(Nc4cccc(C(F)(F)F)c4)S[C@@H]32)CC1	none
Cc1ccc(CSc2oc(-c3cccs3)nc2S(=O)(=O)c2ccccc2)cc1	none
CN(CCCc1nccn1C)C(=O)c1cn(CCC2CCCCN2)nn1 (stereo unspecified)	none
Cc1cnc(CC2CCN(C(=O)N(C)C)C2)n1CC1CC1 (stereo unspecified)	none
O=C1c2cnc(-c3ccc(F)cc3)nc2OCCN1Cc1ccc(F)cc1F	none
O=C(Nc1ccccc1)N1CC(c2nc(CCOCC3CC3)no2)C1	none
COc1ccc(Cl)cc1C(=O)NCc1nnc2c(-c3nc(C(C)C)no3)cccn12	Pf Dd2 inh 1.8µM
CCc1ccc(NC(=O)C2CCCN(c3nnc(C)c4c(C)n(-c5ccccc5)nc34)C2)cc1 (stereo unspecified)	none
COCc1ncc(C)n1CCNC(=O)c1n[nH]c(=O)c2ccccc12	none
Cc1cccc(C(=O)N2CCC(C(NC(=O)c3ccccc3)C(=O)N3CCCCC3)CC2)c1 (stereo unspecified)	Pf Dd2 inh 11µM
COc1ccc(CC(=O)N2[C@@H]3CC[C@H]2CC(NC(=O)c2cnc(C)cn2)C3)cc1Cl (stereo partly specified)	none
COc1ccc(C(=O)N2CC[C@@H]3CN(c4cnccn4)[C@@H]3C2)c(OC)n1	none
CNC(=O)c1cnn2ncccc12	none
CCn1ccc(C(=O)Nc2ccc3ncnc(N4CCCC4)c3c2)n1	none
Cc1ccc(NS(=O)(=O)c2ccc3[nH]c(=O)ccc3c2)cc1N(C)C	none
Cc1ccc(CN2C(=O)NC3(CCCN(C(=O)c4cc(F)ccc4F)C3)C2=O)cc1 (stereo unspecified)	none
COCCCNC(=O)N1CCCCCCNC(=O)[C@@H]2CCCC[C@@H]21	none
CCc1cc(=O)n(CC(=O)Nc2ccc(OC)c(OC)c2)c(-c2cccc(F)c2)n1	none
CN1c2cc(C(=O)Nc3cccc(F)c3)ccc2C(=O)N2CCCCC21 (stereo unspecified)	none
COc1ccccc1CN1Cc2cc(NC(=O)Cc3ccc(F)cc3)ccc2OC(C)C1=O (stereo unspecified)	none
Cc1cnc(C(=O)NC2C[C@H]3CC[C@@H](C2)N3C(=O)c2ccc(OC(C)C)cc2)cn1 (stereo partly specified)	none
CCOC(=O)N1CCC(NC2CC(=O)N(CCc3ccc(OC)cc3)C2)CC1 (stereo unspecified)	none
O=C(c1ccc(F)cc1)N1CCc2nc(-c3ccc(Cl)cc3)nc(-c3ccccc3)c2C1	none
COc1ccc(CC(=O)Nc2ccc3ncnc(N4CCCC4)c3c2)c(Cl)c1	none
CCOC(=O)c1oc2ccc(S(=O)(=O)n3nc(-c4cc(OCC)c(OCC)c(OCC)c4)cc3N)cc2c1C	Pf Dd2 inh 10µM
COc1ccc(-c2nc3cc(C)ccc3cc2CN2CCC[C@@H]2C(N)=O)cc1OC	none
COc1ccc(Cl)cc1NC(=O)c1cc2ccc3ccc(C)[nH]c3c2n1	Pf Dd2 inh 11µM
Cc1ccc(C)c(C(=O)NCCn2ccn3nc(-c4cc(C)ccc4C)cc3c2=O)c1	none
COc1ccc(C2(C(=O)NCC3Cn4cccc4C(=O)N3C)CC2)cc1 (stereo unspecified)	none
COc1cccc(CN2C(=O)OC3(CCN(Cc4ccccc4OC)CC3)C2(C)c2cccnc2)c1 (stereo unspecified)	Pf Dd2 inh 1.1µM
N#Cc1ccc(S(=O)(=O)N[C@H]2[C@H](O)[C@H](O)C[C@@H]2c2ccc(C(F)(F)F)cc2)cc1	Pf Dd2 inh 11µM
COc1cccc(N2CC(C(=O)N3CCC(C#N)CC3)NC2=O)c1 (stereo unspecified)	none
O=C(Cn1c2ncccc2c(=O)n1-c1ccccc1)Nc1ccc(Cl)cc1C(F)(F)F	none
N#Cc1ccc(C(=O)Nc2ccc3c(N4CCCCC4)ncnc3c2)cc1	Pf Dd2 inh 8.9µM
CN1CCN(CCCNC(=O)Cn2c(-c3cccs3)cc3cc(Cl)ccc32)CC1	Pf Dd2 inh 13µM
COc1ccccc1N1CCN(C(=O)c2cc(-c3ccccc3O)on2)CC1	none
O=C1CC(c2ccccc2)N(C(=O)CNC(=O)c2cccnc2)CCCCCCN1 (stereo unspecified)	none
O=C(NC1CCCCC1)[C@@H]1C[C@@H](O)CN1C1CCN(C(=O)c2ccco2)CC1	none
Cc1noc(C)c1-c1cc2c(c(-c3cccc(S(C)(=O)=O)c3)c1)C(=O)N(C)C2	none
CCc1ccc(NC(=O)CSc2nc(-c3ccc(C)cc3)nc3c2Cc2c(CO)cnc(C)c2O3)cc1	none
CCCNS(=O)(=O)c1cc(-c2nn3c(C)nnc3c3ccccc23)ccc1C	none
O=C(Cn1nc2c(cc1=O)CCCC2)NCc1nc2ccccc2[nH]1	none
Cc1ccc(-c2nc(C)c(C(=O)Nc3ccc4c(c3)C(=O)N3CCC[C@H]3C(=O)N4)s2)cc1	none
CS(=O)(=O)N(C1CC1)C1CCOC2(CCN(C(=O)c3ccccc3F)CC2)C1 (stereo unspecified)	none
CCn1c(=O)n(CC)c2cc(N3CCCCC3)c(NC(=O)Nc3cc(Cl)ccc3OC)cc21	Pf Dd2 inh 8.9µM
COc1ccc(C(CNC(=O)COc2cc(C)cc(C)c2)N2CCOCC2)cc1 (stereo unspecified)	none
O=C(CCc1ccnc(N2CCCC2)c1)NCc1cccc(Cl)c1	Pf Dd2 inh 4.5µM
COc1cccc(C(=O)NCC2CCCN(C/C(C)=C/c3ccccc3)C2)c1OC (stereo unspecified)	none
